The whole screen tested about 13,000 compounds, of which about 3,200 (25%) showed an effect of 50% or more. The list shows a part of the results.
These compounds were tested on P. falciparum stage V gametocytes. Conditions: 48 h, 5 µM; inhibitor.
Parameters: BacTiter-Glo ATP luminescence viability of purified stage V gametocytes in 384-well plates, per cent inhibition versus DMSO
With `CCCc1cc(Cc2cnc(N)nc2N)cc(CC)c1OC` [TCMDC-137693] the “% Inhibition” value was 21.32%.
`O=C(/C=C/c1ccc(Cl)c(Cl)c1)NCCCCCCN1CCCN(C(=O)Nc2ccc(C(F)(F)F)cc2)CC1` [TCMDC-135937] was tested, and the “% Inhibition” value was -27.04%.
`CCN(CC)CCNC(=O)c1ccc(Nc2ncc([N+](=O)[O-])c(Nc3ccccc3OC)n2)cc1` [TCMDC-138727] was tested, and the “% Inhibition” value was 73.19%.
`Cc1cc(NC2CCCC2)nc(Nc2ccccc2)n1` [TCMDC-133459] was tested, and the “% Inhibition” value was -35.61%.
With `CCNc1cc(C(=O)N[C@@H](Cc2ccccc2)[C@H](O)CNCCc2cccc(C(F)(F)F)c2)cc(N2CCCC2=O)c1` [TCMDC-134552] the “% Inhibition” value was -6.04%.
With `CCC(O)c1ccc(Br)cc1NC(=O)c1cccc(Cl)c1` (stereo not drawn) [TCMDC-125394] the “% Inhibition” value was 16.03%.
`CCN(CC)CC#Cc1ccc2[nH]c(C)c(Cl)c(=O)c2c1` [TCMDC-136162] was tested, and the “% Inhibition” value was 0.7622%.
For `CC(=O)NC(c1cccs1)c1cc(Cl)c2cccnc2c1O` (stereo not drawn) [TCMDC-125548], the “% Inhibition” value was 90.83%.
In the case of `Cc1cc(N[C@@H](CC(C)C)C(=O)NCCc2ccccc2)nc(NCCc2ccc(F)cc2)n1` [TCMDC-134796], the “% Inhibition” value is reported as 48.22%.
In the case of `Nc1ncc(-c2ccc3nccc(-c4ccncc4)c3c2)cc1S(=O)(=O)N1CCOCC1` [TCMDC-134180], the “% Inhibition” value is reported as 94.06%.
For `Cc1cc(-c2ccnc(Nc3cccc(C#N)c3)n2)cc(C)c1O` [TCMDC-133719], the “% Inhibition” value was -73.96%.
For `COc1ccc(-c2ccc(NC(=O)c3ccc(F)cc3)cc2)cc1CNC(C)C` [TCMDC-132515], the “% Inhibition” value was 64.88%.
In the case of `OC(c1n[nH]c(=S)n1-c1ccccc1)C(O)c1n[nH]c(=S)n1-c1ccccc1` (stereo not drawn) [TCMDC-125763], the “% Inhibition” value is reported as 1.463%.
With `O=C(Nc1ccc(Cl)cc1)N[C@H]1CCN(CCCCCNC(=O)C2CC2c2ccc(Cl)c(Cl)c2)C1` (stereo partly drawn) [TCMDC-136262] the “% Inhibition” value was 1.23%.
`CCc1ccc(NC(=O)c2ccc(CN3CCCN(Cc4cccc(Cl)c4)CC3)cc2)cc1` [TCMDC-136438] was tested, and the “% Inhibition” value was -4.503%.
For `CS(=O)(=O)N(CC(O)Cn1c2ccc(Cl)cc2c2cc(Cl)ccc21)c1ccccc1` (stereo not drawn) [TCMDC-124039], the “% Inhibition” value was 35.36%.
With `Cc1ccc(Nc2nccc(NCC(O)c3cccc(C(F)(F)F)c3)n2)cc1` (stereo not drawn) [TCMDC-136583] the “% Inhibition” value was -0.2999%.
`CCCCCCCN1CCC(CC(=O)Nc2ccnc3ccc(OC)cc23)CC1` [TCMDC-139181] was tested, and the “% Inhibition” value was 71.31%.
In the case of `Fc1cccc(COc2ccc(Nc3ncnc4sc(C#CCNC5CCC5)cc34)cc2Cl)c1` [TCMDC-138785], the “% Inhibition” value is reported as 4.873%.
In the case of `COCCn1c(-c2nc(-c3ccc(F)cc3)cnc2N)nc2ccccc21` [TCMDC-138875], the “% Inhibition” value is reported as 21.39%.
With `CC(Cc1ccc(CN(CC(N)=O)Cc2ccc(CC(C)NCCc3cccc(Cl)c3)cc2)cc1)NCCc1cccc(Cl)c1` (stereo not drawn) [TCMDC-139804] the “% Inhibition” value was 113.4%.
`CCCc1ccccc1OCC(O)CN(C1CCCC1)C1CCCC1` (stereo not drawn) [TCMDC-131423] was tested, and the “% Inhibition” value was -5.815%.
For `Cc1onc(-c2c(Cl)cccc2Cl)c1C(=O)NC1=NC(C)(C)ON1c1ccccc1` [TCMDC-123777], the “% Inhibition” value was -4.951%.
`Cc1occc1C(=O)Nc1nc(-c2ccccn2)nc2ccsc12` [TCMDC-135244] was tested, and the “% Inhibition” value was 130.5%.
`CCCCNC(=O)C1CCCN(C(=O)c2ccc(O)c(-c3ccc(Cl)c(Cl)c3)c2)C1` (stereo not drawn) [TCMDC-140887] was tested, and the “% Inhibition” value was -1.062%.
In the case of `CN(CCN1CCCC1)c1nc2ccc(-n3cnc4cc(-c5ccc(Cl)cc5)sc4c3=O)cc2[nH]1` [TCMDC-138918], the “% Inhibition” value is reported as 5.034%.
`CCN(CCC1(c2ccc(Cl)c(Cl)c2)CN(C(=O)c2cc(OC)c(OC)c(OC)c2)CCO1)C1CC2c3ccccc3CC21` (stereo not drawn) [TCMDC-135570] was tested, and the “% Inhibition” value was -88.52%.
For `COc1ccccc1CN1CCC(CNC(=O)c2cc(-c3ccc(N(C)C)cc3)cs2)C1.O=C(O)C(F)(F)F` (stereo not drawn) [TCMDC-134451], the “% Inhibition” value was 95.05%.
With `COc1ccc2nccc(NC(=O)OC3CCC(NCc4ccc5c(n4)NC(=O)CS5)CC3)c2c1` (stereo not drawn) [TCMDC-141555] the “% Inhibition” value was -20.26%.
For `COc1ccccc1/C=C/C(=O)NCCC1CCN(CCCCCNC(=O)/C=C/c2ccc(Cl)c(Cl)c2)CC1` [TCMDC-139999], the “% Inhibition” value was 48.92%.
For `Cc1noc(C)c1C(=O)N1CCCC(c2[nH]c3c(C)cccc3c2-c2ccncc2)C1` (stereo not drawn) [TCMDC-125361], the “% Inhibition” value was 56.42%.
For `CCn1c(Cc2ccccc2)nnc1Sc1ccc([N+](=O)[O-])c(C#N)c1` [TCMDC-135236], the “% Inhibition” value was 79.04%.
With `N#Cc1cccc(Nc2cc(C(F)(F)F)nc(Nc3ccccc3)n2)c1` [TCMDC-133458] the “% Inhibition” value was 7.387%.
In the case of `O=C(/C=C/c1ccc(C(F)(F)F)cc1)NCCCCCN1CCCN(C(=O)Nc2ccc(Cl)cc2)CC1` [TCMDC-136106], the “% Inhibition” value is reported as -46.09%.
In the case of `Cc1cc(=O)c(C2CCC(c3ccc(Cl)cc3)CC2)c(C)[nH]1` (stereo not drawn) [TCMDC-138154], the “% Inhibition” value is reported as 9.202%.
In the case of `CCNc1cc(C(=O)N[C@@H](Cc2cc(F)cc(F)c2)[C@H](O)CNCc2cccc(C(F)(F)F)c2)cc(N2CCCCS2(=O)=O)c1` [TCMDC-134678], the “% Inhibition” value is reported as -1.763%.
In the case of `COc1cc2ccccc2c(CON2C(N)=NC(N)=NC2(C)C)c1OC` [TCMDC-131792], the “% Inhibition” value is reported as 17.71%.
`CCCCN1C(=O)C2CC(=O)CC(C3CCCCC3)C2C1=O` (stereo not drawn) [TCMDC-139128] was tested, and the “% Inhibition” value was 18.42%.
`COc1ccc(CNCc2ccc(-c3ccc(-c4nc5cc(C(F)(F)F)ccc5[nH]4)s3)cc2)cc1.O=C(O)C(F)(F)F` [TCMDC-132719] was tested, and the “% Inhibition” value was -32.49%.
`O=C1NC(c2ccc(N3CCCCCC3)cc2)Nc2ccccc21` (stereo not drawn) [TCMDC-125058] was tested, and the “% Inhibition” value was 38.08%.
With `O=C(Cc1c[nH]cn1)Nc1ccc(-c2ccc(-c3nc4ccccc4[nH]3)s2)cc1` [TCMDC-136939] the “% Inhibition” value was -25.08%.
`CCCc1cnc2nc(N)nc(N)c2c1C` [TCMDC-138066] was tested, and the “% Inhibition” value was 12.33%.
For `COC(=O)C1=C(C)NC2=C(C(=O)CC(c3ccc(OC)c(OC)c3)C2)C1c1cccc(O)c1` (stereo not drawn) [TCMDC-125609], the “% Inhibition” value was 17.77%.
In the case of `Cc1ccc(NC(=O)C(C)Sc2n[nH]c(-c3ccccc3Br)n2)cc1` (stereo not drawn) [TCMDC-125166], the “% Inhibition” value is reported as 75.62%.
`CO/C(=C\C=C\c1cc2cc(Cl)c(Cl)cc2[nH]1)C(=O)NC1CCN(CCNc2ccccc2)CC1` [TCMDC-139535] was tested, and the “% Inhibition” value was -22.32%.
With `COc1cc(Nc2nccc(N3CCC(NS(=O)(=O)c4ccc(NC(C)=O)cc4)CC3)n2)cc(OC)c1OC` [TCMDC-133634] the “% Inhibition” value was -31.03%.
`COc1cc(C(C)C)ccc1C1CCN(CCCCNC(=O)c2ccc(NC(=O)c3ccc(Cl)cc3)cc2)CC1` [TCMDC-138403] was tested, and the “% Inhibition” value was 115.5%.
For `CCOC(=O)C(C)(C)Oc1ccc(C(=C2CC(C)(C)CC(C)(C)C2)c2ccc(O)cc2)cc1` [TCMDC-135525], the “% Inhibition” value was -61.64%.
In the case of `O=C(Nc1ccccc1)N1CCC(CN2CCOC(c3ccccc3)(c3ccccc3)C2)CC1` [TCMDC-136344], the “% Inhibition” value is reported as 40.09%.
For `CN(C)CCn1c(N)c(-c2nc3ccccc3s2)c2nc(C#N)c(C#N)nc21` [TCMDC-124439], the “% Inhibition” value was -7.276%.
With `O=C(/C=C/c1ccc(Cl)c(Cl)c1)NCC1CCCC(CN2CCC(c3c[nH]c4ccccc34)CC2)C1` (stereo not drawn) [TCMDC-139490] the “% Inhibition” value was -31.4%.
With `COc1cc2c(C3CCN(CC4CCC(NC(=O)/C=C/c5ccc(Cl)c(Cl)c5)CC4)CC3)c[nH]c2cn1` (stereo not drawn) [TCMDC-140245] the “% Inhibition” value was 13.08%.
With `Cc1ccc(-c2cc(C(=O)Nc3ccc(S(=O)(=O)N4CC(C)OC(C)C4)cc3)[nH]n2)c(O)c1` (stereo not drawn) [TCMDC-125180] the “% Inhibition” value was -20.62%.
`CCc1ccc(NC(=O)c2ccc(CN3CCCN(CC4CCCCC4)CC3)cc2)cc1` [TCMDC-136437] was tested, and the “% Inhibition” value was -21.72%.
In the case of `Cc1[nH]c(C)c(-c2ccc(-c3ccc(F)cc3)cc2)c(=O)c1Cl` [TCMDC-137408], the “% Inhibition” value is reported as -2.511%.
In the case of `CCn1c(Sc2ccc(C#N)c([N+](=O)[O-])c2)nnc1-c1ccc(OC)cc1` [TCMDC-135602], the “% Inhibition” value is reported as 29.96%.
In the case of `COc1ccccc1CNC(=O)c1ccc(N2CCN(c3ccncc3)CC2)cn1` [TCMDC-135158], the “% Inhibition” value is reported as 60.69%.
In the case of `COc1ccc(-c2ccc(NC(=O)c3ccc(Cl)cc3)cc2)cc1CN1CCN(C)CC1` [TCMDC-132512], the “% Inhibition” value is reported as 92.99%.
`Nc1nc(N)c2c(Cl)c(CNc3cccc(C(=O)O)c3)ccc2n1` [TCMDC-138268] was tested, and the “% Inhibition” value was -3.552%.
`FC(F)(F)c1cccc(CCNc2nccc(NCc3ccccc3Cl)n2)c1` [TCMDC-135109] was tested, and the “% Inhibition” value was 78.4%.
`O=C(/C=C/c1ccc(-c2ccccc2)cc1)NCCCCCN1CCC(c2c[nH]c3ccccc23)CC1` [TCMDC-139210] was tested, and the “% Inhibition” value was 111.8%.
With `CC1CCN(CC[C@H]2CCCN2S(=O)(=O)c2cccc(NC(=O)c3ccc(-c4ccccc4)cc3)c2)CC1` [TCMDC-141076] the “% Inhibition” value was -81.19%.
In the case of `CCCNCc1ccc(-c2ccc(CN(CCOC)C(=O)CC3CCCC3=O)cc2)nc1` (stereo not drawn) [TCMDC-141532], the “% Inhibition” value is reported as 3.565%.
`CCCCCCCN1CC[C@@H](CCCc2ccnc3ccc(OCCN4CCNCC4)cc23)[C@@H](CC)C1` [TCMDC-139817] was tested, and the “% Inhibition” value was 103.1%.
`O=C(Nc1ccc(CCN2CCC(c3nc(COCC(F)(F)F)c(-c4ccccc4)o3)CC2)cc1)c1ccc(F)cc1` [TCMDC-131904] was tested, and the “% Inhibition” value was -33.25%.
With `CN1CCN(c2ccc(-c3cccc(NC(=O)c4cccc(Cl)c4)c3)nn2)CC1` [TCMDC-125348] the “% Inhibition” value was 20.42%.

Source: paper PMC4552634, “A New Set of Chemical Starting Points with Plasmodium falciparum Transmission-Blocking Potential for Antimalarial Drug Discovery” (PLoS ONE, 2015)
